Reference: PubChem BioAssay AID1159580 (chemical genetic matrix, 2015)
The campaign covered roughly 5,500 compounds. About 2,000 (36%) were called active. Inconclusive results (about 18%) are left out. Rule as the data show it: active = normalized growth mostly below about 0.91 (no sharp cut-off); inconclusive = no clear call, values can overlap the other calls; inactive = mostly above about 0.92. The list shows a part of the results.

Assay: chemical genetic growth profiling, strain panel (AID 1159580);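 also: tested at 20 µM; growth read once vehicle control cultures reached saturation at 30 °C; 1 = growth at the plate median or of vehicle wells; lower values mean less growth of the strain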
Details: S. cerevisiae deletion strains, growth OD
[1] = locus YAL040C, strain CLN3, stronger effect = lower value
[2] = locus YCL061C, strain MRC1 (second series), stronger effect = lower value
[3] = locus YDR150W, strain NUM1, stronger effect = lower value
[4] = locus YDR363W, strain ESC2, stronger effect = lower value
[5] = locus YER002W, strain NOP16, stronger effect = lower value
[6] = locus YGR229C, strain SMI1, stronger effect = lower value
[7] = locus YNL128W, strain TEP1, stronger effect = lower value
[8] = locus YNL175C, strain NOP13, stronger effect = lower value
[9] = locus YNL197C, strain WHI3, stronger effect = lower value
[10] = locus YOR083W, strain WHI5 (second series), stronger effect = lower value

Measured: normalized growth

CC(C)(C)c1ccc(C(O)CCCN2CCC(C(O)(c3ccccc3)c3ccccc3)CC2)cc1 (stereo unspecified)
inactive: locus YAL013W, strain DEP1, stronger effect = lower value 0.984 | [1] 0.991 | [2] 1 | [3] 1.01 | [4] 1 | [6] 0.936 | locus YHR030C, strain SLT2, stronger effect = lower value 0.952 | locus YHR079C, strain IRE1, stronger effect = lower value 0.941 | locus YJL095W, strain BCK1, stronger effect = lower value 0.973 | locus YJR066W, strain TOR1, stronger effect = lower value 0.972 | locus YLR113W, strain HOG1, stronger effect = lower value 0.978 | locus YMR307W, strain GAS1, stronger effect = lower value 1.01 | [7] 1.09 | locus YNL153C, strain GIM3, stronger effect = lower value 1.01 | locus YNL183C, strain NPR1, stronger effect = lower value 0.936 | [10] 1.05 | locus YOR231W, strain MKK1, stronger effect = lower value 0.966 | locus YPL055C, strain LGE1, stronger effect = lower value 0.978 | locus YPL256C, strain CLN2, stronger effect = lower value 0.955
active: [5] 1.22 [resistant] | [8] 1.25 [resistant] | [9] 1.15 [resistant]

CN1[C@@H](CC(=O)c2ccccc2)CCC[C@H]1C[C@H](O)c1ccccc1
inactive: [1] 1.01 | [2] 1.01 | [3] 1.01 | [4] 0.984 | [5] 1 | [6] 0.99 | locus YJR075W, strain HOC1, stronger effect = lower value 1.01 | locus YMR263W, strain SAP30, stronger effect = lower value 1.01 | [7] 1 | [8] 1.02 | [9] 1.01 | locus YNL224C, strain SQS1, stronger effect = lower value 1 | [10] 1.02 | locus YPL241C, strain CIN2, stronger effect = lower value 1.01
